Records with an inconclusive call do not appear. Calls of active or inactive are those of the source. Rule for the calls, unless noted: active = hit-call score of the fitted dose curve at least 0.9, where 1 is the maximum; inconclusive = response in the unintended direction; inactive = score below 0.9.
System: not listed separately
Experiment: IUF_NPC2-5_cytotoxicity_72hr: Cytotoxicity Assessment at 72 hours in the Leibniz Research Institute for Environmental Medicine (IUF) Neural Progenitor Cell Migration and Differentiation Assay for Cytotoxicity (NPC2-5) (AID 2284306);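 note: LDH release into supernatant measured by resorufin fluorescence marking membrane damage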
How it was run: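 hNPC spheres (0.3 mm), PDL/laminin, DMEM/F12 3:1 + 1% N2; cpd from d0, 7 concs + SC, DMSO max 0.1%; half-medium refresh d3. Readout: supernatant LDH via resorufin fluorescence (RFU), 72 h; gain-of-signal fit.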

Q: Which outcome does the source give for `CNC(=O)ON=CC(C)(C)SC` here?
A: inactive

Q: With `CC(C)(C)c1ccc(CSc2cnn(C(C)(C)C)c(=O)c2Cl)cc1` as the compound, how does the outcome read?
A: inactive

Q: For `CCOc1cc(Oc2ccc(C(F)(F)F)cc2Cl)ccc1[N+](=O)[O-]`, which outcome is on record?
A: inactive

Q: With `CN(C)C(=S)SSC(=S)N(C)C` as the compound, how does the AC50 read?
A: 26.4 µM (active)

Q: For `Cc1ccc(-c2c(Cl)nc(C#N)n2S(=O)(=O)N(C)C)cc1`, which outcome is on record?
A: inactive

Q: For `C=CC1(C)OC(=O)N(c2cc(Cl)cc(Cl)c2)C1=O` (centres undefined), which outcome is on record?
A: inactive

Q: For `COP(N)(=O)SC` (centres undefined), which outcome is on record?
A: inactive

Q: With `CCCCOC(=O)c1ccccc1C(=O)OCCCC` as the compound, how does the outcome read?
A: inactive

Q: For `CCCCC(CC)COC(=O)c1ccccc1C(=O)OCC(CC)CCCC` (centres undefined), which outcome is on record?
A: inactive

Q: For `COC(=O)N(OC)c1ccccc1COc1ccn(-c2ccc(Cl)cc2)n1`, which outcome is on record?
A: inactive

Q: With `CO/C=C(/C(=O)OC)c1ccccc1Oc1cc(Oc2ccccc2C#N)ncn1` as the compound, how does the outcome read?
A: inactive

Q: For `N#Cc1nn(-c2c(Cl)cc(C(F)(F)F)cc2Cl)c(N)c1S(=O)C(F)(F)F` (centres undefined), which outcome is on record?
A: inactive

System: not listed separately
Experiment: IUF_NPC2-5_cytotoxicity_120hr: Cytotoxicity Assessment at 120 hours in the Leibniz Research Institute for Environmental Medicine (IUF) Neural Progenitor Cell Migration and Differentiation Assay (NPC2-5) (AID 2284307);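 for AC50: LDH released into supernatant as membrane damage marker via resorufin fluorescence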
How it was run: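 Human fetal (GW 16-19) neural progenitor spheres (0.3 mm) plated on poly-D-lysine/laminin in N2 differentiation medium, exposed 120 h with half-medium renewal at day 3; 7 concentrations plus solvent control, DMSO ≤0.1%. LDH release in supernatant read by resorufin fluorescence.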

Q: For `CNC(=O)ON=CC(C)(C)SC`, which outcome is on record?
A: inactive

Q: With `CC(C)(C)c1ccc(CSc2cnn(C(C)(C)C)c(=O)c2Cl)cc1` as the compound, how does the outcome read?
A: inactive

Q: For `CCOc1cc(Oc2ccc(C(F)(F)F)cc2Cl)ccc1[N+](=O)[O-]`, which outcome is on record?
A: inactive

Q: Which AC50 does the source give for `CN(C)C(=S)SSC(=S)N(C)C` here?
A: 13 µM (active)

Q: With `Cc1ccc(-c2c(Cl)nc(C#N)n2S(=O)(=O)N(C)C)cc1` as the compound, how does the AC50 read?
A: 33 µM (active)

Q: For `C=CC1(C)OC(=O)N(c2cc(Cl)cc(Cl)c2)C1=O` (centres undefined), which outcome is on record?
A: inactive

Q: With `CCOC(=O)CC(SP(=S)(OC)OC)C(=O)OCC` (centres undefined) as the compound, how does the outcome read?
A: inactive

Q: Which outcome does the source give for `COP(N)(=O)SC` (centres undefined) here?
A: inactive

Q: With `CCCCOC(=O)c1ccccc1C(=O)OCCCC` as the compound, how does the outcome read?
A: inactive

Q: With `CCCCC(CC)COC(=O)c1ccccc1C(=O)OCC(CC)CCCC` (centres undefined) as the compound, how does the outcome read?
A: inactive

Q: With `COC(=O)N(OC)c1ccccc1COc1ccn(-c2ccc(Cl)cc2)n1` as the compound, how does the AC50 read?
A: 2.12 µM (active)

Q: Which outcome does the source give for `CO/C=C(/C(=O)OC)c1ccccc1Oc1cc(Oc2ccccc2C#N)ncn1` here?
A: inactive

Q: With `N#Cc1nn(-c2c(Cl)cc(C(F)(F)F)cc2Cl)c(N)c1S(=O)C(F)(F)F` (centres undefined) as the compound, how does the outcome read?
A: inactive

Q: For `COP(=S)(OC)Oc1nc(Cl)c(Cl)cc1Cl`, which outcome is on record?
A: inactive

System: not listed separately
Experiment: IUF_NPC2-5_cell_number_120hr: Cell Number Assessment at 120 hours in the Leibniz Research Institute for Environmental Medicine (IUF) Neural Progenitor Cell Migration and Differentiation Assay (NPC2-5) (AID 2284308; active = hit-call score of the fitted dose curve at least 0.9, where 1 is the maximum; inactive = score below 0.9;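 note: count of Hoechst-stained nuclei in migration zone around plated human neural progenitor spheres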)
How it was run: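 Human fetal neural progenitor spheres (0.3 mm) plated on poly-D-lysine/laminin in N2 differentiation medium, exposed five days across 7 concentrations with half-medium refresh at day 3. Hoechst-positive nuclei counted in migration area at 120 h, relative to DMSO.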

Q: For `CNC(=O)ON=CC(C)(C)SC`, which outcome is on record?
A: inactive

Q: Which outcome does the source give for `CC(C)(C)c1ccc(CSc2cnn(C(C)(C)C)c(=O)c2Cl)cc1` here?
A: inactive

Q: Which outcome does the source give for `CCOc1cc(Oc2ccc(C(F)(F)F)cc2Cl)ccc1[N+](=O)[O-]` here?
A: inactive

Q: With `CN(C)C(=S)SSC(=S)N(C)C` as the compound, how does the AC50 read?
A: 26.1 µM (active)

Q: With `Cc1ccc(-c2c(Cl)nc(C#N)n2S(=O)(=O)N(C)C)cc1` as the compound, how does the AC50 read?
A: 13.2 µM (active)

Q: With `C=CC1(C)OC(=O)N(c2cc(Cl)cc(Cl)c2)C1=O` (centres undefined) as the compound, how does the outcome read?
A: inactive

Q: For `CCOC(=O)CC(SP(=S)(OC)OC)C(=O)OCC` (centres undefined), which outcome is on record?
A: inactive

Q: With `COP(N)(=O)SC` (centres undefined) as the compound, how does the outcome read?
A: inactive

Q: Which outcome does the source give for `CCCCOC(=O)c1ccccc1C(=O)OCCCC` here?
A: inactive

Q: Which outcome does the source give for `CCCCC(CC)COC(=O)c1ccccc1C(=O)OCC(CC)CCCC` (centres undefined) here?
A: inactive

Q: With `COC(=O)N(OC)c1ccccc1COc1ccn(-c2ccc(Cl)cc2)n1` as the compound, how does the AC50 read?
A: 3.23 µM (active)

Q: For `CO/C=C(/C(=O)OC)c1ccccc1Oc1cc(Oc2ccccc2C#N)ncn1`, which outcome is on record?
A: inactive

Q: Which AC50 does the source give for `N#Cc1nn(-c2c(Cl)cc(C(F)(F)F)cc2Cl)c(N)c1S(=O)C(F)(F)F` (centres undefined) here?
A: 14.2 µM (active)

Q: For `COP(=S)(OC)Oc1nc(Cl)c(Cl)cc1Cl`, which outcome is on record?
A: inactive

System: not listed separately
Experiment: IUF_NPC2-5_viability_120hr: Viability Assessment at 120 hours in the Leibniz Research Institute for Environmental Medicine (IUF) Neural Progenitor Cell Migration and Differentiation Assay (NPC2-5) (AID 2284312; active = hit-call score of the fitted dose curve at least 0.9, where 1 is the maximum; inactive = score below 0.9)
How it was run: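 Human fetal neural progenitor spheres (0.3 mm) plated on poly-D-lysine/laminin in N2 differentiation medium, exposed 120 h with half-medium refresh at day 3. Viability by alamar blue resazurin fluorescence; 7 concentrations, DMSO max 0.1%.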

Q: With `CNC(=O)ON=CC(C)(C)SC` as the compound, how does the outcome read?
A: inactive

Q: Which outcome does the source give for `CC(C)(C)c1ccc(CSc2cnn(C(C)(C)C)c(=O)c2Cl)cc1` here?
A: inactive

Q: Which outcome does the source give for `CCOc1cc(Oc2ccc(C(F)(F)F)cc2Cl)ccc1[N+](=O)[O-]` here?
A: inactive

Q: Which AC50 does the source give for `CN(C)C(=S)SSC(=S)N(C)C` here?
A: 29.1 µM (active)

Q: For `Cc1ccc(-c2c(Cl)nc(C#N)n2S(=O)(=O)N(C)C)cc1`, which AC50 is on record?
A: 11.7 µM (active)

Q: For `C=CC1(C)OC(=O)N(c2cc(Cl)cc(Cl)c2)C1=O` (centres undefined), which outcome is on record?
A: inactive

Q: For `CCOC(=O)CC(SP(=S)(OC)OC)C(=O)OCC` (centres undefined), which outcome is on record?
A: inactive

Q: Which outcome does the source give for `COP(N)(=O)SC` (centres undefined) here?
A: inactive

Q: With `CCCCOC(=O)c1ccccc1C(=O)OCCCC` as the compound, how does the outcome read?
A: inactive

Q: With `CCCCC(CC)COC(=O)c1ccccc1C(=O)OCC(CC)CCCC` (centres undefined) as the compound, how does the outcome read?
A: inactive

Q: For `COC(=O)N(OC)c1ccccc1COc1ccn(-c2ccc(Cl)cc2)n1`, which AC50 is on record?
A: 1.55 µM (active)

Q: With `CO/C=C(/C(=O)OC)c1ccccc1Oc1cc(Oc2ccccc2C#N)ncn1` as the compound, how does the outcome read?
A: inactive

Q: Which outcome does the source give for `N#Cc1nn(-c2c(Cl)cc(C(F)(F)F)cc2Cl)c(N)c1S(=O)C(F)(F)F` (centres undefined) here?
A: inactive

Q: With `COP(=S)(OC)Oc1nc(Cl)c(Cl)cc1Cl` as the compound, how does the outcome read?
A: inactive

System: IYD (gene 389434)
Experiment: CCTE_GLTED_hIYD: CCTE's human Iodotyrosine Deiodinase (xIYD) Inhibition Assay, Great Lakes Toxicology and Ecology Division (GLTED) Lab (AID 2284317);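 note: cell-free human IYD enzyme made in baculovirus insect cells; iodide freed from monoiodotyrosine measured by cerium arsenite color change at 420 nm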
How it was run: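 In the IYD assay, iodide released from MIT by insect-cell-expressed human enzyme was quantified after 3 h via Sandell-Kolthoff rate at 420 nm, with plate-wise normalization to MNT and solvent controls.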

Q: Which outcome does the source give for `CC1COC(Cn2cncn2)(c2ccc(Oc3ccc(Cl)cc3)cc2Cl)O1` (centres undefined) here?
A: inactive

Q: With `Oc1ccccc1-c1ccccc1` as the compound, how does the outcome read?
A: inactive

Q: With `CCCCOC(=O)c1ccccc1C(=O)OCCCC` as the compound, how does the outcome read?
A: inactive

Q: Which outcome does the source give for `N#Cc1cc(Br)c(O)c(Br)c1` here?
A: inactive

Q: For `OC(c1ccc(Cl)cc1)(c1cncnc1)c1ccccc1Cl` (centres undefined), which outcome is on record?
A: inactive

System: not listed separately
Experiment: CCTE_Mundy_HCI_iCellGluta_NOG_NeuriteLength: CCTE's Neurite Outgrowth Assay in iCellGluta cells for Neurite Length, Mundy Lab (AID 2284318)
How it was run: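 Automated high-content imaging of betaIII-tubulin (Alexa Fluor-488) and Hoechst-stained cells gave neurite length, normalized to the DMSO baseline.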

Q: Which AC50 does the source give for `C=CCC1=C(C)[C@@H](OC(=O)[C@@H]2[C@@H](C=C(C)C)C2(C)C)CC1=O` here?
A: 5.87 µM (active)

Q: With `CC(C)(C)c1ccc(CSc2cnn(C(C)(C)C)c(=O)c2Cl)cc1` as the compound, how does the AC50 read?
A: 0.15 µM (active)

Q: For `CCOc1cc(Oc2ccc(C(F)(F)F)cc2Cl)ccc1[N+](=O)[O-]`, which AC50 is on record?
A: 73.7 µM (active)

Q: With `CCCCNC(=O)n1c(NC(=O)OC)nc2ccccc21` as the compound, how does the outcome read?
A: inactive

Q: With `CN(C)C(=S)SSC(=S)N(C)C` as the compound, how does the AC50 read?
A: 0.0483 µM (active)

Q: For `Cc1ccc(-c2c(Cl)nc(C#N)n2S(=O)(=O)N(C)C)cc1`, which AC50 is on record?
A: 32.6 µM (active)

Q: For `C=CC1(C)OC(=O)N(c2cc(Cl)cc(Cl)c2)C1=O` (centres undefined), which AC50 is on record?
A: 19.4 µM (active)

Q: With `CCOC(=O)CC(SP(=S)(OC)OC)C(=O)OCC` (centres undefined) as the compound, how does the AC50 read?
A: 2.98 µM (active)

Q: Which outcome does the source give for `COP(N)(=O)SC` (centres undefined) here?
A: inactive

Q: Which outcome does the source give for `CCCCOC(=O)c1ccccc1C(=O)OCCCC` here?
A: inactive

Q: With `CCCCC(CC)COC(=O)c1ccccc1C(=O)OCC(CC)CCCC` (centres undefined) as the compound, how does the AC50 read?
A: 36.1 µM (active)

Q: With `COC(=O)N(OC)c1ccccc1COc1ccn(-c2ccc(Cl)cc2)n1` as the compound, how does the AC50 read?
A: 2.57 µM (active)

Q: Which AC50 does the source give for `CO/C=C(/C(=O)OC)c1ccccc1Oc1cc(Oc2ccccc2C#N)ncn1` here?
A: 18.9 µM (active)

Q: Which outcome does the source give for `N#Cc1nn(-c2c(Cl)cc(C(F)(F)F)cc2Cl)c(N)c1S(=O)C(F)(F)F` (centres undefined) here?
A: inactive

Q: With `COP(=S)(OC)Oc1nc(Cl)c(Cl)cc1Cl` as the compound, how does the AC50 read?
A: 23.9 µM (active)
